Assay results as given in the supplement of paper PMC4723716.
± gives the uncertainty stated by the source. In all, about 9,900 compounds were measured (“viability index relative to DMSO control”: median about 1, lowest 2% from about 0.85 on). For the sample, the lowest values were picked, then their nearest neighbours and some compounds at random.

Tested on: Plasmodium falciparum NF54 stage V gametocytes
Assay: viability index relative to DMSO control (fraction); higher = less gametocyte killing
Settings: 2.5 µM, incubation time: 72 h
How it was run: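 Compound at 2.5 µM was incubated for 72 hr at 37°C under low oxygen with P. falciparum NF54 stage V gametocytes (0.75% gametocytemia, 1.25% hematocrit, 10 µl, serum-free screening medium) in 1,536-well plates. Staining used 3 µl of 2.5 µM MitoTracker Red CMXRos plus 0.13% saponin for one to two hours, and red particles of 20–70 µm2 were counted in one imaged field per well. Each viability index is that count relative to the plate mean of solvent-only wells.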

[1] = library set: Broad Institute DOS
[2] = library set: Broad Institute Blood Stage

`Cc1cccc(-c2ccc([C@@H]3[C@@H]4CN(Cc5cccc(F)c5)C[C@H]3N4)cc2)c1` gave a viability index [1] of 0.816 ± 0.064.

`CCC(=O)N1CC2(C1)[C@@H](c1ccc(-c3cccc(C)c3)cc1)[C@@H](CO)N2S(C)(=O)=O` showed a viability index [1] of 1.057 ± 0.0069.

In the case of `COc1ccc2c3c([C@@H](CO)N(C[C@]33CCN(CC3)C(=O)c3ccccc3)C(=O)c3ccccc3)n(C)c2c1`, the viability index [1] is reported as 0.761 ± 0.011.

Molecule `Cc1noc(C)c1S(=O)(=O)N(C)C[C@H]1OCCCC[C@H](C)Oc2ccc(NS(=O)(=O)c3cn(C)cn3)cc2C(=O)N([C@H](C)CO)C[C@@H]1C` has a viability index [1] of 1.08 ± 0.019.

`N#C[C@@H]1[C@H](c2ccccc2-c2cccc(F)c2)[C@@H](CO)N1C(=O)c1cccnc1` gave a viability index [1] of 1.09 ± 0.063.

Molecule `Cc1noc(C)c1NC(=O)N(C)C[C@@H]1Oc2cc(C#CCN(C)C)ccc2S(=O)(=O)N([C@@H](C)CO)C[C@H]1C` has a viability index [1] of 0.947 ± 0.18.

Molecule `CC(C)C#Cc1ccc([C@H]2[C@H](CO)N3C(=O)CN(C(=O)Cc4ccccc4)C[C@@H]23)cc1` has a viability index [1] of 1.08 ± 0.08.

With `C[C@@H]1CN([C@H](C)CO)C(=O)c2cccc(NC(=O)NC3CCCCC3)c2O[C@H]1CN(C)Cc1ccc(C(F)(F)F)cc1` the viability index [1] was 1.01 ± 0.083.

In the case of `CN(C)C(=O)c1cccc(-c2ccc3c(c2)[C@H]2[C@H](CCN2Cc2nccs2)[C@@H](CO)N3)c1`, the viability index [1] is reported as 1.18 ± 0.023.

`Cc1ccccc1S(=O)(=O)N1C[C@@H]2N[C@H](C1)[C@@H]2c1ccc(/C=C/c2ccccc2)cc1` was tested, and the viability index [1] was 0.771 ± 0.028.

Molecule `C[C@@H]1CN([C@@H](C)CO)C(=O)c2cc(NC(=O)C3CCCCC3)ccc2O[C@@H](C)CCCCO[C@H]1CN(C)C(=O)CCC(F)(F)F` has a viability index [1] of 1.07 ± 0.071.

`COc1ccc(C#Cc2cccc(-c3nc(C(=O)NCc4ccc5c(c4)OCO5)cc4c3[C@@H](CCO)N(S(=O)C(C)(C)C)C4)c2)cc1OC` (stereo partly drawn) showed a viability index [1] of 0.9061 ± 0.0023.

Work on `C/C=C/c1ccc([C@H]2[C@H]3CNC[C@@H]2N3C(=O)Nc2ccc3c(c2)OCO3)cc1` yielded a viability index [1] of 1.05 ± 0.093.

Work on `O=C(Nc1ccccc1F)N1CCCCN2[C@H](CO)[C@H](c3ccc(/C=C/c4ccccc4)cc3)[C@@H]2C1` yielded a viability index [1] of 1.01 ± 0.021.

`OC[C@H]1[C@@H](c2ccc(-c3cccc(F)c3)cc2)[C@@H]2CN(Cc3cncnc3)CCCCN12` was tested, and the viability index [1] was 0.963 ± 0.1.

`C[C@H](CO)N1C[C@H](C)[C@H](CN(C)CC2CC2)Oc2ccc(NC(=O)CCC(F)(F)F)cc2CC1=O` gave a viability index [1] of 0.953 ± 0.022.

`O=S(=O)(c1ccccc1)N1CCCCN2[C@H](CO)[C@@H](c3ccc(C#CC4CCCC4)cc3)[C@H]2C1` showed a viability index [1] of 1.03 ± 0.056.

With `Cc1nn(C)cc1NC(=O)C[C@@H]1CC[C@@H]2[C@H](COc3ccc(NC(=O)c4cccc(F)c4)cc3C(=O)N2C)O1` the viability index [1] was 1.15 ± 0.11.

`COc1ccc2c3c([C@@H](CO)N(C[C@]33CN(C3)C(=O)CC3CC3)C(=O)C3CCCC3)n(C)c2c1` was tested, and the viability index [1] was 0.932 ± 0.021.

`COc1ccc(NC(=O)N2CC[C@@]3(CC2)CN([C@H](CO)c2c3c3ccc(OC)cc3n2C)C(=O)C2CCC2)cc1` gave a viability index [1] of 0.785 ± 0.057.

Molecule `C[C@H](CO)N1C[C@H](C)[C@H](CN(C)S(=O)(=O)c2ccc([N+](=O)[O-])cc2)OCc2ccccc2-c2c(n(C)c3ccccc23)C1=O` has a viability index [1] of 0.969 ± 0.015.

`COc1ccc([C@@H]2C/C=C\C[C@H](c3ccc(F)cc3)NC(=O)CCC(=O)N2)c(OC)c1` showed a viability index [1] of 1.015 ± 0.01.

`CN(C)C(=O)c1cccc(-c2ccc([C@@H]3[C@@H]4CN(Cc5ccccc5F)C[C@H]3N4)cc2)c1` gave a viability index [1] of 0.977 ± 0.016.

`C[C@H](CO)N1C[C@H](C)[C@H](CN(C)C(=O)Nc2ccc(C(F)(F)F)cc2)Oc2ccc(NS(=O)(=O)c3ccc(Cl)cc3)cc2CC1=O` was tested, and the viability index [1] was 1.009 ± 0.0083.

Work on `C[C@H]1CN([C@@H](C)CO)C(=O)c2cc(C#Cc3ccccc3)cnc2O[C@H]1CN(C)C(=O)c1ccccc1` yielded a viability index [1] of 0.572 ± 0.14.

`COCC(=O)N1[C@@H]2CN(C)c3ccccc3[C@@H]2[C@@H]1CO` was tested, and the viability index [1] was 1.05 ± 0.034.

`CC(C)NC(=O)N1Cc2cc(C(=O)NC3Cc4ccccc4C3)nc(-c3cccc(-c4cccnc4)c3)c2[C@H]1CCO` gave a viability index [1] of 0.764 ± 0.091.

`Cc1noc(C)c1S(=O)(=O)N(C)C[C@H]1OCc2ccccc2-c2c(n(C)c3ccccc23)C(=O)N([C@H](C)CO)C[C@H]1C` showed a viability index [1] of 0.948 ± 0.025.

`O=S(=O)(c1cccc(F)c1)N1[C@@H]2CNC[C@H]1[C@H]2c1ccc(-c2ccccc2F)cc1` showed a viability index [1] of 1.06 ± 0.051.

For `CN(C)CC(=O)N1[C@H](C#N)[C@H](c2ccc(C#CC3CCCCC3)cc2)[C@@H]1CO`, the viability index [1] was 0.981 ± 0.11.

For `COc1ccc2c3c([C@H](CO)N(C[C@]33CN(C3)C(=O)CC3CC3)C(=O)C3CCCC3)n(C)c2c1`, the viability index [1] was 0.897 ± 0.036.

`COc1cccc(S(=O)(=O)N(C)C[C@@H]2Oc3ncc(C#Cc4ccc(OC)c(OC)c4)cc3C(=O)N([C@H](C)CO)C[C@@H]2C)c1` showed a viability index [2] of 1.01 ± 0.04.

`O=C(C[C@H]1CC[C@H]2NC[C@@H](O)COC[C@@H]2O1)N1CCc2ccccc2C1` gave a viability index [1] of 1.03 ± 0.049.

`C[C@@H]1CN([C@@H](C)CO)S(=O)(=O)c2ccc(C#Cc3cccc(F)c3)cc2O[C@H]1CN(C)S(=O)(=O)c1cn(C)cn1` was tested, and the viability index [1] was 0.9366 ± 0.0027.

For `CN(C)C(=O)c1cccc(-c2ccc([C@H]3[C@@H]4CN(Cc5ccccc5F)C[C@H]3N4)cc2)c1`, the viability index [1] was 1.05 ± 0.084.

In the case of `C[C@@H]1CN([C@H](C)CO)C(=O)Cc2cc(NC(=O)c3ccncc3)ccc2O[C@H]1CN(C)C(=O)Nc1ccc(F)cc1`, the viability index [1] is reported as 0.944 ± 0.12.

`Cc1ccc(S(=O)(=O)N(C)C[C@@H]2Oc3cc(C#CC4CCCC4)ccc3S(=O)(=O)N([C@@H](C)CO)C[C@H]2C)cc1` gave a viability index [1] of 0.648 ± 0.17.

In the case of `CN(C)C(=O)[C@@H]1[C@@H](CO)[C@@H]2Cn3c(ccc(C4=CCCC4)c3=O)[C@H]1N2S(=O)(=O)c1cn(C)cn1`, the viability index [1] is reported as 0.984 ± 0.045.

`COc1ccc(NC(=O)N2C[C@@]3(C2)CN([C@@H](CO)c2[nH]c4cc(OC)ccc4c32)C(C)=O)cc1` showed a viability index [1] of 1.01 ± 0.1.

With `CN1C(=O)c2cc(NC(=O)c3cnccn3)ccc2OC[C@H]2O[C@H](CC(=O)NCC3CCCCC3)CC[C@@H]21` the viability index [1] was 0.959 ± 0.028.

`COCc1cn(CC[C@H]2CC[C@H](NC(=O)Nc3c(C)noc3C)[C@@H](CO)O2)nn1` showed a viability index [1] of 0.927 ± 0.067.

With `COc1ccccc1C#Cc1ccc([C@@H]2[C@H](CO)N3CCCCN(C(=O)C4CCC4)C[C@@H]23)cc1` the viability index [1] was 0.967 ± 0.025.

`COc1ccc(C#Cc2ccc3c(c2)O[C@@H](CN(C)C(=O)Nc2cccc(OC)c2)[C@@H](C)CN([C@@H](C)CO)S3(=O)=O)cc1` gave a viability index [2] of 0.612 ± 0.071.
